Screening data: PubChem BioAssay, National Center for Advancing Translational Sciences (NCATS)
In the library only some 18% were active in any assay of this set; here they are far more common.
TDP1 cell CPT – DT40-hTDP1 cell growth loss with CPT; AID 686979; chicken DT40 Tdp1-/-;hTDP1 cells + 20 nM CPT, ATP luminescence, 48 h; 420,000 compounds, 12% hits; Potency, µM (top dose mostly 46.2 µM), most hits filed as inhibitors; also: nearly all actives have a fitted effect of over 55% in size
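Cell growth measured by CellTiter-Glo luminescence after a minimum 48 h, 37 C compound exposure with 20 nM CPT in Tdp1-knockout DT40 cells stably expressing hTDP1, seeded 400/well; qHTS titration format.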
IL1B secr inh – blocks inflammasome-driven IL-1 beta release. activity change, % at 57.5 µM. THP-1 LPS/ATP IL-1B secretion, AlphaLISA, 16 h; hits give low values. 360,000 compounds, 4.7% hits. AID 743279; in the data active = activity change below about -50%; inconclusive = mostly about -30% to -49%
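THP-1 cells pretreated 1 hr with compounds (up to 57.5 uM final), then stimulated with LPS (250 ng/mL final) plus ATP (1.25 mM final); secreted IL-1B measured by AlphaLISA after 16 hr, decreased signal indicating inhibition.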
TDP1 cell noCPT – qHTS for Inhibitors of human tyrosyl-DNA phosphodiesterase 1 (TDP1): qHTS in cells in absence of CPT. DT40 Tdp1-/- hTDP1 cells, no CPT, ATP luminescence, 48 h. 420,000 compounds, 15% hits. AID 686978, 2013. Potency, µM (titrated, usually from 46.2 µM), usual class: inhibitors; also: nearly all actives have a fitted effect of over 55% in size
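Stably hTDP1-transfected Tdp1-null chicken DT40 cells were treated with library compounds minus camptothecin and grown for at least 48 hr at 37 °C, after which cellular ATP was quantified by luminescence.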
HepG2 tox – kills HepG2 cells in TGF-b inhibitor counter-screen. HepG2 CAGA-GFP viability, ATP luminescence, 18 h. Potency, µM (series often up to 46.1 µM), actives largely listed as cytotoxic. 410,000 compounds, 0.76% hits
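HepG2 CAGA-GFP cells (1000/well, DMEM with 1% FBS) received compound, then TGF-beta at 500 pg/mL final, and were incubated 18 hours at 37 degrees C. Viability was read by CellTiter-Glo luminescence. Media-only wells were set as complete cell-killing and DMSO as no toxicity.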
TGFb SMAD3 inh – blocks TGF-b signaling; HepG2 CAGA-GFP TGF-b/SMAD3 reporter, GFP fluorescence, 18 h; TGF-beta stimulated, 500 pg/mL final; Potency, µM (highest dose often 46.1 µM), most hits filed as inhibitors; 410,000 compounds, 1.2% hits; also: nearly all actives have a fitted effect of over 65% in size
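HEPG2 CAGA-GFP cells (1000/well, DMEM with 1% FBS) were pre-incubated 2 h at 37 degrees C, given compound by pin tool, then stimulated with TGF-beta at 500 pg/mL final for 18 h before per-cell GFP fluorescence imaging.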
TDP1 block – inhibitors of human tyrosyl-DNA phosphodiesterase TDP1; Q9NUW8; recombinant TDP1, AlphaScreen DNA substrate cleavage; Potency, µM (doses to about 130 µM), hits mostly inhibitors; 350,000 compounds, 0.28% hits; also: nearly all actives have a fitted effect of over 40% in size
Target sequence (Q9NUW8 whole entry, looked up): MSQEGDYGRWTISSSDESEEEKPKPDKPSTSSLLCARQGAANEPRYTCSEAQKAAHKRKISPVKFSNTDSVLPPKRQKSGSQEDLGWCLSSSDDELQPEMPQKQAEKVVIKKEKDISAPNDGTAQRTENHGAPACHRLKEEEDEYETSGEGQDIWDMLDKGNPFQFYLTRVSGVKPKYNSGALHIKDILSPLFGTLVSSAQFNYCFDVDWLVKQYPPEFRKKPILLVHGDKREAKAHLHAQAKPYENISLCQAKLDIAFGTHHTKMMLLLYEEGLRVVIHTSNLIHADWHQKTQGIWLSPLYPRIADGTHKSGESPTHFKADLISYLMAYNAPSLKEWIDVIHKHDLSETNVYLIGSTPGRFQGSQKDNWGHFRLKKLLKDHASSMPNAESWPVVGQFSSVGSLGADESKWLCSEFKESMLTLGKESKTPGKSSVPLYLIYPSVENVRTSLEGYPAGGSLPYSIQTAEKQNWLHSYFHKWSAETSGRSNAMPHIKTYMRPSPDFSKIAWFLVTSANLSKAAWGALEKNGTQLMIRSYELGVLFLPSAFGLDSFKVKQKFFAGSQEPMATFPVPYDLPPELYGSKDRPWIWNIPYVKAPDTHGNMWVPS
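Here, a 5' biotin and 3' phosphotyrosine-FITC DNA oligonucleotide reports Tdp1 activity: intact substrate bridges AlphaScreen beads, while cleavage leaves a 3' phosphate and drops signal. All incubations at room temperature.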
Hits are given with their value; [ ] = dose if it differs, or a comment. Unless noted, calls follow the shape of the dose curve; as a rule, active = well fitted curve in the direction sought with a large enough effect; inconclusive = small, poorly fitted or top-dose-only effect, or another doubt; inactive = no such curve, though single readings can be large; an effect the other way counts as inactive or inconclusive.

`Cc1cc(NC(=O)CSCC(=O)N(c2ccc(F)cc2)C(C(=O)NC2CCCCC2)c2ccc(O)c(O)c2)no1` (configuration not stated) gave TDP1 cell CPT inconclusive, IL1B secr inh -50, TDP1 cell noCPT 16µM, HepG2 tox inactive, TGFb SMAD3 inh inactive and TDP1 block inactive.
For CCSc1nnc2c(n1)OC(c1ccc(C)cc1)N(C(C)=O)c1ccccc1-2 (configuration not stated) the results were TDP1 cell CPT inconclusive, TDP1 cell noCPT inconclusive, HepG2 tox inactive and TGFb SMAD3 inh inactive.
For COc1ccc(-c2cc3nc(C)cc(N4CCN(C(=O)c5ccoc5)CC4)n3n2)cc1 the results were TDP1 cell CPT 18.4µM, IL1B secr inh inconclusive, TDP1 cell noCPT 20.6µM, HepG2 tox inactive and TGFb SMAD3 inh inactive.
`COc1ccc(C)cc1NC(=O)Cn1c(=O)oc2ccccc21` gave TDP1 cell CPT 9.2µM, IL1B secr inh inactive, TDP1 cell noCPT 2.1µM, HepG2 tox inactive and TGFb SMAD3 inh inactive.
Screening COc1ccc(S(=O)(=O)N2CCCCCC2)cc1C(=O)N(C)Cc1ccc(OC)c(OC)c1OC returned TDP1 cell CPT inconclusive, IL1B secr inh inactive, TDP1 cell noCPT 23µM, HepG2 tox inactive, TGFb SMAD3 inh inactive and TDP1 block inactive.
`Cc1nnc(Sc2cc(C(=O)NCc3ccco3)c3ccccc3n2)s1` gave TDP1 cell CPT inconclusive, IL1B secr inh inactive, TDP1 cell noCPT inconclusive, HepG2 tox inactive, TGFb SMAD3 inh inactive and TDP1 block inactive.
Cc1c(C(=O)NCCC2=CCCCC2)oc2ccc(S(=O)(=O)N3CCOCC3)cc12 was read as TDP1 cell CPT inconclusive, IL1B secr inh inconclusive, TDP1 cell noCPT 21µM, HepG2 tox inactive, TGFb SMAD3 inh inconclusive and TDP1 block inactive.
Cc1[nH]c2ccccc2c1C(=O)C(C)OC(=O)c1ccc(NC(=O)CC#N)cc1 (configuration not stated) was read as TDP1 cell CPT inconclusive, IL1B secr inh inactive, TDP1 cell noCPT inconclusive, HepG2 tox inactive, TGFb SMAD3 inh inactive and TDP1 block inactive.
`CCCCN(CCCC)c1ccc(Cn2ccc3ccccc32)cc1` gave TDP1 cell CPT 7.9µM, TDP1 cell noCPT 8.9µM, HepG2 tox inactive and TGFb SMAD3 inh 18µM.
For CCCCCCCCN1C(=O)[C@H](CC(=O)NCc2cccc3ccccc23)C[C@@]2(C(=O)OCC)CCCC=C12 the results were TDP1 cell CPT inconclusive, IL1B secr inh inactive and TDP1 cell noCPT 16µM.
`OC(CN1CCCC1)c1ccccc1` (configuration not stated) gave TDP1 cell CPT inconclusive, TDP1 cell noCPT inactive, HepG2 tox inactive and TGFb SMAD3 inh inactive.
`COc1ccc(C(=O)Nc2ccc3nc(C)sc3c2)cc1OC` gave TDP1 cell CPT inactive, IL1B secr inh -58, TDP1 cell noCPT inactive, HepG2 tox inactive, TGFb SMAD3 inh inactive and TDP1 block inactive.
For Cc1ccc(-n2nc3c(=O)n(CCCC(=O)NCc4ccc(Cl)cc4)nc(C)c3c2C)cc1 the results were TDP1 cell CPT 23.1µM, IL1B secr inh inactive, TDP1 cell noCPT 13µM, HepG2 tox inactive, TGFb SMAD3 inh inconclusive and TDP1 block inactive.
Screening OC[C@@H]1CN(Cc2ccc(Cl)cc2)C[C@H](n2cnc3c(N4CCOCC4)ncnc32)O1 returned TDP1 cell CPT inconclusive, IL1B secr inh inactive, TDP1 cell noCPT inactive, HepG2 tox inactive and TGFb SMAD3 inh inactive.
Screening CC1(C)CC2(OC2c2ccccc2)C(=O)c2ccccc21 (configuration not stated) returned TDP1 cell CPT inactive, IL1B secr inh inactive, TDP1 cell noCPT inconclusive, HepG2 tox inactive and TGFb SMAD3 inh inactive.
Screening CCOC(=O)C1CCN(Cc2ccccc2C(F)(F)F)CC1 returned TDP1 cell CPT inactive, IL1B secr inh inactive, TDP1 cell noCPT inactive, HepG2 tox inactive, TGFb SMAD3 inh inactive and TDP1 block inactive.
For COc1ccc(/C=N/N2CCN(c3ccccc3OC)CC2)cc1Br the results were TDP1 cell CPT inactive, IL1B secr inh inactive, TDP1 cell noCPT inactive, HepG2 tox inactive and TGFb SMAD3 inh inactive.
COc1ccc(C(=O)N/N=C(\N)c2cc3ccccc3oc2=O)cc1 was read as TDP1 cell CPT inconclusive, IL1B secr inh inactive, TDP1 cell noCPT inconclusive, HepG2 tox inactive, TGFb SMAD3 inh inactive and TDP1 block inactive[0.0935 µM].
CCCCCC(=O)NNC(=S)NC(=O)c1ccc([N+](=O)[O-])cc1 was read as TDP1 cell CPT inactive, IL1B secr inh inactive, TDP1 cell noCPT inconclusive, HepG2 tox inactive, TGFb SMAD3 inh inactive and TDP1 block inactive.
COc1ccc(N=C2SCC(c3ccccc3)=NN2C)cc1 was read as TDP1 cell CPT inconclusive, IL1B secr inh inactive, TDP1 cell noCPT inconclusive, HepG2 tox inactive, TGFb SMAD3 inh inconclusive and TDP1 block inactive.
COc1cc(CNCCSc2nnnn2C)cc(Br)c1OCc1ccccc1 was read as TDP1 cell CPT inconclusive, IL1B secr inh inactive, TDP1 cell noCPT inconclusive, HepG2 tox inactive, TGFb SMAD3 inh inconclusive and TDP1 block inactive.
Screening CCCOc1cccc(C2C(C(=O)c3cccs3)=C(O)C(=O)N2Cc2cccnc2)c1 (configuration not stated) returned TDP1 cell CPT inconclusive, IL1B secr inh inactive, TDP1 cell noCPT 16.4µM, HepG2 tox inactive, TGFb SMAD3 inh inactive and TDP1 block inactive.
`COc1cccc(N2C(N)=NC(N)=NC2(C)C)c1` gave TDP1 cell CPT 5.17µM, IL1B secr inh inactive, TDP1 cell noCPT 1.03µM, HepG2 tox inactive, TGFb SMAD3 inh inactive and TDP1 block inactive.
For COc1cc(NC(=O)CN2c3cccc4cccc(c34)S2(=O)=O)cc(OC)c1OC the results were TDP1 cell CPT inconclusive, IL1B secr inh inactive, TDP1 cell noCPT 21µM, HepG2 tox inactive, TGFb SMAD3 inh inactive and TDP1 block inactive.
For COc1ccc(CCC(=O)NCCS(=O)(=O)N2CCN(c3ccccc3OC)CC2)cc1 the results were TDP1 cell CPT 20.6µM, IL1B secr inh inactive, TDP1 cell noCPT 18.4µM, HepG2 tox inactive, TGFb SMAD3 inh inconclusive and TDP1 block inactive.
`CC(O)CNCCCOc1cccc(Oc2ccccc2)c1` (configuration not stated) gave TDP1 cell CPT 16µM, IL1B secr inh -56, TDP1 cell noCPT 16µM, HepG2 tox inactive and TGFb SMAD3 inh inactive.
For COc1ccc(-c2sc3cc(OC)ccc3c2-c2ccc(OCCN3CCOCC3)cc2)cc1 the results were TDP1 cell CPT inconclusive, IL1B secr inh inactive, TDP1 cell noCPT inconclusive, HepG2 tox inactive, TGFb SMAD3 inh inactive and TDP1 block inactive.
